Of roughly 7,900 targets only a part is listed; those with a hit were picked by preference. About 0.6% of all pairs of compound and target were hits.
Compound: Cc1cc(SCc2sc(-c3ccc(C(F)(F)F)cc3)nc2C)ccc1OCC(=O)O
Experiment: log2 fold change, soluble protein after heating vs DMSO (PISA); higher = thermal stabilisation; K562 cells, 10 uM, 30 min; active = over 0.2 and 3.5 SD of the protein, either way, in both replicates (recomputed)
Procedure, shortened: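 Thermal stability values are relative to control samples and come from duplicates. They are expressed as log2 fold changes. For measurement, K562 cells (2×10^6 cells/mL) received 10 μM compound for 30 min, and aliquots were heated for 3 min over 48°C-58°C, pooled, and extracted at 4°C in PBS with 0.5% NP-40. Soluble protein, the supernatant after 21,000xg for 90 min, was quantified by TMTpro 16plex LC-MS/MS with equalised channel sums.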

UniProt O14578, sequence (O14578 whole entry, looked up): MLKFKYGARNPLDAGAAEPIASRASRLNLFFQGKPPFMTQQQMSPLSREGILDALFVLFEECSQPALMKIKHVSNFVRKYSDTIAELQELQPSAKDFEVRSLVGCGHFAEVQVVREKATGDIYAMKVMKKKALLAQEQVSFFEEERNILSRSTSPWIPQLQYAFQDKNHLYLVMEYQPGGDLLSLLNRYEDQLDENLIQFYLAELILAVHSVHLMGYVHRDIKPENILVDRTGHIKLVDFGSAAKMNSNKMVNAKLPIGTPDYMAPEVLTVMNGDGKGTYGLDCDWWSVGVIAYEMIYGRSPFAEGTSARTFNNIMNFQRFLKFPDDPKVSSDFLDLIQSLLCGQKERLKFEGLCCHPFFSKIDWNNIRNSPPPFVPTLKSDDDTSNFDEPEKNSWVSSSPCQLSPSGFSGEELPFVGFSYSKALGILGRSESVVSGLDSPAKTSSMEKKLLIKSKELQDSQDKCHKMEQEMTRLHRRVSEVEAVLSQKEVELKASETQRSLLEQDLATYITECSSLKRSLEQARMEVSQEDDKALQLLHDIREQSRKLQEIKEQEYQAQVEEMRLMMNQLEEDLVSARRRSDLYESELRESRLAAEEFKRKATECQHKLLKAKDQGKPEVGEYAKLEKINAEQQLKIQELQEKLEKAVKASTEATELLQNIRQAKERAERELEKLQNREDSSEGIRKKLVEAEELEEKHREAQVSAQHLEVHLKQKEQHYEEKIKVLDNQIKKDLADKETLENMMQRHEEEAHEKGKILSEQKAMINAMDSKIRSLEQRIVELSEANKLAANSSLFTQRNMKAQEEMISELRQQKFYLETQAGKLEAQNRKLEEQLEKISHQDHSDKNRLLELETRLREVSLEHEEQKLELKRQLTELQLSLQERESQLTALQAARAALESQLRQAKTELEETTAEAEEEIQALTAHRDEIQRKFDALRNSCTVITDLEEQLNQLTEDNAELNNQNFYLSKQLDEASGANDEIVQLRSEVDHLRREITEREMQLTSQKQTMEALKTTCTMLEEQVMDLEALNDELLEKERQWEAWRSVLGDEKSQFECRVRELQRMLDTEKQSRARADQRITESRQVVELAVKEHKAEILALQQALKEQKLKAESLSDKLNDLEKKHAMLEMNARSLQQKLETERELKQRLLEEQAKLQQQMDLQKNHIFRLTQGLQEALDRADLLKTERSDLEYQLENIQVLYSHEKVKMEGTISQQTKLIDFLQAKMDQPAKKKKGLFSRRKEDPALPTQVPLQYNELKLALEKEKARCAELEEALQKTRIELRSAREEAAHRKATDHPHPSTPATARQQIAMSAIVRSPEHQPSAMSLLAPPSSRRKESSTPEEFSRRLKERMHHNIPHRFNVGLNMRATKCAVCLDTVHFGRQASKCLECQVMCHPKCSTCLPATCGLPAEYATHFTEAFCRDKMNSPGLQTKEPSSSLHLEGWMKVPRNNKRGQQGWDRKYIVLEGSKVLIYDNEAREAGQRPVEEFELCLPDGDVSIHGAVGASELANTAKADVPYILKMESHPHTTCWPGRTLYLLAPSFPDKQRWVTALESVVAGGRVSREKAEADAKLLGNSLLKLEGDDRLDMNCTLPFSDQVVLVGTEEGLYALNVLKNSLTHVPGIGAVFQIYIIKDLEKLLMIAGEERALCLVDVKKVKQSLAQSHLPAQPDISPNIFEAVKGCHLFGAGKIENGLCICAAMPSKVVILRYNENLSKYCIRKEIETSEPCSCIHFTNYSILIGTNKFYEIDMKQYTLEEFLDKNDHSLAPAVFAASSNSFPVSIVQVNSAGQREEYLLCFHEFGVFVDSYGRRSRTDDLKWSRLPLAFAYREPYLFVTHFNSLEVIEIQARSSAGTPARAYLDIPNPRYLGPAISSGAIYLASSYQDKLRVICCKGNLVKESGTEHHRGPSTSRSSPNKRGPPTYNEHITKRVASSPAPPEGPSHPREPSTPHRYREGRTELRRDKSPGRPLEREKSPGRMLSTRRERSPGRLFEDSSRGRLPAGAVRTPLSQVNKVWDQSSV
UniProt P51790, sequence (P51790 whole entry, looked up): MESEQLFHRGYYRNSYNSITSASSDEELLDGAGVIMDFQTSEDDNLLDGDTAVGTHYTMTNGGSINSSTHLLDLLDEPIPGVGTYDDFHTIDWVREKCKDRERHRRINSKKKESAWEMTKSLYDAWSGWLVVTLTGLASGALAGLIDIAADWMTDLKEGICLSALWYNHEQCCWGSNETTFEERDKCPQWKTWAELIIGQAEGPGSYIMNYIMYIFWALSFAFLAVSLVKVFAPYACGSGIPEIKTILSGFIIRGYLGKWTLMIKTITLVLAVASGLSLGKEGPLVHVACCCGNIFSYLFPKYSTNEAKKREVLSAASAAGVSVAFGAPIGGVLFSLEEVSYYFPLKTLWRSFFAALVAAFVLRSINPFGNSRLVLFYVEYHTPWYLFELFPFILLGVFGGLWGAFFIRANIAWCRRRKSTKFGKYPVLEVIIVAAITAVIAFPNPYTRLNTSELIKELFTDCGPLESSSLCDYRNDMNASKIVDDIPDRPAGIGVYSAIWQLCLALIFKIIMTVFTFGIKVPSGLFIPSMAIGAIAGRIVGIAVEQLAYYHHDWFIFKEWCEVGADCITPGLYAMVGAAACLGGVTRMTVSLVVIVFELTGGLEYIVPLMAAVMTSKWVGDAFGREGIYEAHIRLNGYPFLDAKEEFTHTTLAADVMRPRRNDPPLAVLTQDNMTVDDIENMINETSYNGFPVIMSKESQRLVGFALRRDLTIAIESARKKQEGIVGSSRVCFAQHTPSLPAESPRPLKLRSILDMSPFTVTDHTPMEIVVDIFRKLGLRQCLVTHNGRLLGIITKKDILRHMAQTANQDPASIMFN
UniProt Q12996, sequence (Q12996 whole entry, looked up): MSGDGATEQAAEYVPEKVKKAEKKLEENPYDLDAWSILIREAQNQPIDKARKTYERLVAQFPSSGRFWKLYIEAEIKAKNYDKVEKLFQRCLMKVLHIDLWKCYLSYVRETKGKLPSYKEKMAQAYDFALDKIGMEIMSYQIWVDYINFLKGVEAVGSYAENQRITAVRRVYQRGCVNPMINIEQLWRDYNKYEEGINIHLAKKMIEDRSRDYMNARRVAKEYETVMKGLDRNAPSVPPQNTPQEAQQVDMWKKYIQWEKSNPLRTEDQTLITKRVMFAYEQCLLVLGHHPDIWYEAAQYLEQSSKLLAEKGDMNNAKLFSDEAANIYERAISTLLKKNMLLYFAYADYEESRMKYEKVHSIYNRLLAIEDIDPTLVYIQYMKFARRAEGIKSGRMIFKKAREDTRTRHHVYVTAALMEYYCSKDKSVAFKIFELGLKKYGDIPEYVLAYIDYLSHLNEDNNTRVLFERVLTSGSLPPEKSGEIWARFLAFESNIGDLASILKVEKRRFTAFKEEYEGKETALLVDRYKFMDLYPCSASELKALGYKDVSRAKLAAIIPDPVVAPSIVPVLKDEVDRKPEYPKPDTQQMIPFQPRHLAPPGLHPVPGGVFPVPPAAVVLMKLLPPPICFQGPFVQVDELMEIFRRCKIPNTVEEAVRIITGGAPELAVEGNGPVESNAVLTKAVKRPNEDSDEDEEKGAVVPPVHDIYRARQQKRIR
UniProt Q14004, sequence (Q14004 whole entry, looked up): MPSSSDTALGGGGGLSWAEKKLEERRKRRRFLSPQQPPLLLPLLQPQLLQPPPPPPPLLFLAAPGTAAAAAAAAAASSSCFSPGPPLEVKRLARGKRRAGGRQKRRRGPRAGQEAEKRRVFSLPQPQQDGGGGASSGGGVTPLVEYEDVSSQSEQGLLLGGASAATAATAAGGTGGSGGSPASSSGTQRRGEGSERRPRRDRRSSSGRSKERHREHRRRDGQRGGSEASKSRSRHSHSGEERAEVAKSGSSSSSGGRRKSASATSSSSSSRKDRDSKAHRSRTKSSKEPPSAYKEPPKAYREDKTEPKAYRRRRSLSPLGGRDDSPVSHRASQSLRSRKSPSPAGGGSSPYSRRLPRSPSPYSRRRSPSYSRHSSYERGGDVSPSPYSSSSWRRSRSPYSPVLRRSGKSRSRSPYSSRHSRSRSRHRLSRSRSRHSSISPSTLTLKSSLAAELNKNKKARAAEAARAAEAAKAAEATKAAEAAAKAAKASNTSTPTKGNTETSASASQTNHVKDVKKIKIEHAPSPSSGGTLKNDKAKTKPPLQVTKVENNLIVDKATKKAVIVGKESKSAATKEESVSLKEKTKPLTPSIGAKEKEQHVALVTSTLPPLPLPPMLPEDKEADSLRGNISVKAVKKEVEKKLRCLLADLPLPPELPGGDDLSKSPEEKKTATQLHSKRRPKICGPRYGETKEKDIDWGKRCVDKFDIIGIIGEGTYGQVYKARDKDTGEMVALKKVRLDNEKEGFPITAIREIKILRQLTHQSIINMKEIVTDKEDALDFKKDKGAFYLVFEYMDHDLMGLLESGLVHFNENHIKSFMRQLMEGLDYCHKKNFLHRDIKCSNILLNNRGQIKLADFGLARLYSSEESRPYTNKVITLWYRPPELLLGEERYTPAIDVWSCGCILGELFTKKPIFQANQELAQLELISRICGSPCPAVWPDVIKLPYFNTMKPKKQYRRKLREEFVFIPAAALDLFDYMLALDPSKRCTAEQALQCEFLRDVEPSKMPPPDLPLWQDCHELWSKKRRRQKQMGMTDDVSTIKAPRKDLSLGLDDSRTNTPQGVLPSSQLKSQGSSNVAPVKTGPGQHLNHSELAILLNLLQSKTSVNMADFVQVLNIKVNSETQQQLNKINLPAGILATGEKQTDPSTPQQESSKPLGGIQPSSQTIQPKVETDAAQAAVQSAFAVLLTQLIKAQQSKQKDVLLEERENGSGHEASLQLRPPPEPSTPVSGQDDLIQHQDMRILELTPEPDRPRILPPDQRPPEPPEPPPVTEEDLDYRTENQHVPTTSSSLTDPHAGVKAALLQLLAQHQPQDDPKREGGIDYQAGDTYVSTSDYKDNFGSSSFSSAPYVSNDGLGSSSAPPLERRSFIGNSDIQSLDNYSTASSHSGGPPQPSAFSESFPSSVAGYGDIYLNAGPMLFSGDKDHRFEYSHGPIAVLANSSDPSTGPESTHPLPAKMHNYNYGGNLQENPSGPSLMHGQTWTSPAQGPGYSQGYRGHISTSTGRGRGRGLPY

Row | Target | log2 fold change
1 | CHERP (UniProt Q8IWX8) | 0.138 (inactive)
2 | CPSF6 isoform 2 (UniProt Q16630) | -0.012 (inactive)
3 | CDK13 (UniProt Q14004) | 0.141 (inactive)
4 | COMMD2 (UniProt Q86X83) | -0.018 (inactive)
5 | CDC26 (UniProt Q8NHZ8) | -0.021 (inactive)
6 | CLCN3 isoform 2 (UniProt P51790) | -0.011 (inactive)
7 | CAMKK2 (UniProt Q96RR4) | 0 (inactive)
8 | CHKA (UniProt P35790) | -0.012 (inactive)
9 | CSTF3 (UniProt Q12996) | -0.031 (inactive)
10 | CD55 isoform 7 (UniProt P08174) | -0.031 (inactive)
11 | CSNK2A1 (UniProt P68400) | 0.005 (inactive)
12 | CIT isoform 4 (UniProt O14578) | -0.033 (inactive)

From the supplement of paper PMC10849652
